RORgamma inh – qHTS for inhibitors of ROR gamma transcriptional activity. Nuclear receptor ROR-gamma (Mus musculus), P51450. Drosophila S2 Gal4-RORgamma UAS-luciferase reporter, 20 h. Potency, µM (top dose mostly 53.6 µM), for inactives: top-dose activity change, negative = inhibition, hits mostly inhibitors. actives 5.4% (n = 310,000). AID 2551, 2010; note: nearly all actives have a fitted effect of over 60% in size
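Drosophila Schneider cells stably carrying a metallothionein-driven Gal4 DBD–ROR gamma fusion and a UAS-Photinus luciferase reporter were exposed to compound for 1 hr, then induced with copper sulfate (700 uM final) for 20 hr at ambient temperature before luminescence reading.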
VP16 counter – VP16 counterscreen qHTS for inhibitors of ROR gamma transcriptional activity; actives 3.5% (n = 310,000); Drosophila S2 Gal4-VP16 UAS-luciferase, luminescence, 20 h; Potency, µM (titrated, usually from 53.6 µM), without a hit: top-dose activity, negative = inhibition, actives largely listed as inhibitors; AID 2546, 2010;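 note: Gal4-VP16 expression switched on by copper sulfate through the metallothionein promoter; nearly all actives have a fitted effect of over 50% in size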
TDP1 cell CPT – qHTS for Inhibitors of human tyrosyl-DNA phosphodiesterase 1 (TDP1): qHTS in cells in presence of CPT. chicken DT40 Tdp1-/-;hTDP1 cells + 20 nM CPT, ATP luminescence, 48 h. Potency, µM (top dose mostly 46.2 µM), for the others: at the top dose activity change, negative = growth inhibition, most hits filed as inhibitors. actives 12% (n = 420,000); note: nearly all actives have a fitted effect of over 55% in size
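Chicken DT40 Tdp1-/- cells complemented with human TDP1, 400 cells/well, exposed to compounds plus 20 nM camptothecin for at least 48 h at 37 C; viability read as ATP content by CellTiter-Glo luminescence.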
ALOX12 inh – Primary qHTS assay for inhibitors of human arachidonate 12S-lipoxygenase (ALOX12): Round 2. AID 1671190, 2021. purified 12hLO, xylenol orange hydroperoxide absorbance. actives 1.1% (n = 580,000). Polyunsaturated fatty acid lipoxygenase ALOX12 (Homo sapiens), P18054. Potency, µM (titrated, usually from 108 µM), inactives show top-dose activity change, negative = inhibition, hits mostly inhibitors
Target sequence (P18054 whole entry, looked up): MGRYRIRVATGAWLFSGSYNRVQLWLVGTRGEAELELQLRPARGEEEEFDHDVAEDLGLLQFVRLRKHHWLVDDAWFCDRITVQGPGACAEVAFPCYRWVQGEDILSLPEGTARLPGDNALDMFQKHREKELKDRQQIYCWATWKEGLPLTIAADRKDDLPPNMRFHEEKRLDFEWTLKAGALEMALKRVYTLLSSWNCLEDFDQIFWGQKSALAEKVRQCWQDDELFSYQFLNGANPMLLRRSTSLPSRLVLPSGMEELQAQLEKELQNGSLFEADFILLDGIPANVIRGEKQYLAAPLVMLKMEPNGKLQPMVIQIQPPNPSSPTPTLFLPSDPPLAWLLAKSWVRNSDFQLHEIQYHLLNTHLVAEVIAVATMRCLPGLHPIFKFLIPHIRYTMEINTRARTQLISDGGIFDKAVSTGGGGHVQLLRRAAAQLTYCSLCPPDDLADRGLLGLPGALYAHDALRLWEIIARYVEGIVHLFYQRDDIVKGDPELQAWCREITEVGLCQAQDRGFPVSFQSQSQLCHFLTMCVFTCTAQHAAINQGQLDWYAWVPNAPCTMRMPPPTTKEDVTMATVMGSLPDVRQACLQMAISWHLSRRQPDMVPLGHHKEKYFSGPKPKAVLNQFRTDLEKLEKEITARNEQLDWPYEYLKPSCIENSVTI
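Purified human 12hLO at 150 nM in 25 mM Hepes, 0.01% Triton X-100, pH 7.0, preincubated 15 min at room temperature with compound. Reaction started with 40 uM arachidonic acid, 30 min at room temperature. Hydroperoxide measured by Fe-xylenol orange, 573/405 nm absorbance ratio.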
TDP1 cell noCPT – qHTS for Inhibitors of human tyrosyl-DNA phosphodiesterase 1 (TDP1): qHTS in cells in absence of CPT; DT40 Tdp1-/- hTDP1 cells, no CPT, ATP luminescence, 48 h; Potency, µM (titrated, usually from 46.2 µM), for inactives: at the top dose activity change, negative = growth inhibition, hits mostly inhibitors; actives 15% (n = 420,000); AID 686978, 2013; note: nearly all actives have a fitted effect of over 55% in size
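Growth kinetics read by CellTiter-Glo luminescence after ≥48 hr at 37 °C. Cells: DT40 Tdp1-/- stably carrying human TDP1, 400 per well, compound exposure in the absence of CPT (DMSO vehicle).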
ELG1 repair inh – qHTS screen for small molecules that inhibit ELG1-dependent DNA repair in human embryonic kidney (HEK293T) cells expressing luciferase-tagged ELG1; HEK293T ELG1-luciferase reporter, luminescence, 16 h; DNA damage induced by 5-fluorouridine; Potency, µM (highest dose often 46.1 µM), for the others: at the highest dose activity change, negative = inhibition, actives largely listed as inhibitors; actives 2.3% (n = 330,000); AID 504467, 2011; note: nearly all actives have a fitted effect of over 55% in size
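Overnight (16 hr) co-exposure of 2,000 cells/well to 5-fluorouridine and compound at 37 °C preceded detection. Luciferase was quantified via ONE-Glo luminescence; loss of signal denotes inhibition.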
* = called active by the depositor; [ ] = remark or other dose. Compounds with a hit are over-represented: about 15% of the library has one in this group of screens. Calls come from the whole dose curve; as a rule, active = well fitted curve in the direction sought with a large enough effect; inconclusive = small, poorly fitted or top-dose-only effect, or another doubt; inactive = no such curve, though single readings can be large; an effect the other way counts as inactive or inconclusive. % is set by controls: 0 for no effect and ±100 for the full control effect; potency is the fitted concentration of half-maximal effect.

CC(C)C(CNC(=O)c1cccc(CS(C)=O)c1)c1ccccc1 (configuration not stated) was read as ALOX12 inh 39%.
For O=C(NC1CCCC1)N1CCCC(Cn2c(C3CC3)nc3cccnc32)C1 (configuration not stated) the results were ALOX12 inh 14%.
COc1ccc2c(CN3CCN(C(=O)C4COc5ccccc5O4)CC3)cc(=O)oc2c1 (configuration not stated) was read as ALOX12 inh -6%.
COc1ccccc1NC(=S)NCc1ccccc1 was read as RORgamma inh 14µM*, VP16 counter inconclusive, TDP1 cell CPT -27%, ALOX12 inh inconclusive, TDP1 cell noCPT -5% and ELG1 repair inh -1%.
Screening Cc1cccc(-c2nc(C#N)c(N3CCCCCC3)o2)c1 returned RORgamma inh 14%, VP16 counter 25%, TDP1 cell CPT 29µM*, ALOX12 inh 8%, TDP1 cell noCPT inconclusive and ELG1 repair inh inconclusive.
Screening CCOc1ccc(NC(=S)NNc2ccnc3cc(Cl)ccc23)cc1 returned RORgamma inh 7%, VP16 counter -8%, TDP1 cell CPT inconclusive, ALOX12 inh inconclusive, TDP1 cell noCPT 13µM* and ELG1 repair inh 23µM*.
CC(C)c1ccc2[nH]c(O)c(N=NC(=O)c3ccc(CSc4nncn4C)cc3)c2c1 was read as RORgamma inh 5%, VP16 counter -1%, TDP1 cell CPT 23µM*, ALOX12 inh 3%, TDP1 cell noCPT 16µM* and ELG1 repair inh inconclusive.
Cc1cccc(C(=O)NC(C)C(=O)OCc2cc(=O)oc3c(C)c(O)ccc23)c1 (configuration not stated) was read as ALOX12 inh 14%.
For CC(C1=C(O)CC(C)(C)CC1=O)C1=C(O)CC(C)(C)CC1=O the results were ALOX12 inh -12%.
Screening Cc1ccc(CN(C)C(=O)CSc2nc3ccccc3o2)c(C)c1 returned ALOX12 inh -2%.
`O=C(N/N=C/c1cn(-c2ccccc2)nc1-c1cccs1)c1ccccc1F` gave RORgamma inh 5µM*, VP16 counter 6.3µM*, TDP1 cell CPT 16µM*, TDP1 cell noCPT -120% and ELG1 repair inh inconclusive.
O=C(Nc1cccc(-c2cn3ccccc3n2)c1)c1cc2ccccc2oc1=O was read as RORgamma inh inconclusive, VP16 counter 8.9µM*, TDP1 cell CPT 2.1µM*, ALOX12 inh -12%, TDP1 cell noCPT 3.7µM* and ELG1 repair inh inconclusive.
For COc1cnc(-c2ccccn2)nc1Oc1ccccc1Cl the results were RORgamma inh 2.2µM*, VP16 counter 13µM*, TDP1 cell CPT inconclusive, ALOX12 inh 8%, TDP1 cell noCPT inconclusive and ELG1 repair inh inconclusive.
C=C(C)Cn1c(SCC(=O)N/N=C/c2cccc(O)c2)nc2ccccc2c1=O was read as RORgamma inh -8%, VP16 counter inconclusive, TDP1 cell CPT inconclusive, ALOX12 inh 7%, TDP1 cell noCPT inconclusive and ELG1 repair inh 21µM*.
Screening COc1cccc(C2CC(=O)N(c3sc4c(c3C#N)CCCC4)C3=C2C(=O)CCC3)c1OC (configuration not stated) returned ALOX12 inh 4%.
Screening Fc1cccc(COc2ccc(-c3nnco3)cc2)c1F returned ALOX12 inh 3%.
`COc1cccc(CNC(=O)C2CCCN(c3nnc(-n4c(C)ccc4C)s3)C2)c1` (configuration not stated) gave TDP1 cell CPT inconclusive, ALOX12 inh -9% and TDP1 cell noCPT inconclusive.
For CC(C)CCN1CCC(N2CCN(S(=O)(=O)c3ccc(CC(C)C)cc3)CC2)C1=O (configuration not stated) the results were ALOX12 inh 31%.
O=C(NCCc1c[nH]c2ccccc12)OCCCCOC(=O)NCCc1c[nH]c2ccccc12 was read as TDP1 cell CPT 18µM*, ALOX12 inh -16%, TDP1 cell noCPT 23µM* and ELG1 repair inh inconclusive.
CCCCc1ccc(/C=C(\C#N)C(N)=S)s1 was read as RORgamma inh 7.1µM*, VP16 counter inconclusive, TDP1 cell CPT inconclusive, ALOX12 inh 40µM*, TDP1 cell noCPT inconclusive and ELG1 repair inh 5%.
For CC(=O)CC1(O)C(=O)N(Cc2ccccc2)c2ccccc21 (configuration not stated) the results were RORgamma inh 0%, VP16 counter 0%, TDP1 cell CPT inconclusive, ALOX12 inh 6%, TDP1 cell noCPT inconclusive and ELG1 repair inh 30%.
`COc1ccccc1NS(=O)(=O)c1cccc(C(=O)NCC(c2ccc(F)cc2)N2CCOCC2)c1` (configuration not stated) gave TDP1 cell CPT inconclusive, ALOX12 inh 7%, TDP1 cell noCPT inconclusive and ELG1 repair inh -18%.
Screening Cc1ccc(S(=O)(=O)N2CCC(C(=O)Nc3ccccc3N3CCCC3)CC2)cc1 returned TDP1 cell CPT -20%, ALOX12 inh inconclusive, TDP1 cell noCPT -3% and ELG1 repair inh inconclusive.
For Cc1ccc(NC(=O)Nc2nc(-c3ccc(C)s3)cs2)cc1 the results were RORgamma inh -17%, VP16 counter -9%, TDP1 cell CPT inconclusive, ALOX12 inh 51%, TDP1 cell noCPT 12µM* and ELG1 repair inh 0%.
For CN(C)c1ncc2ncc(=O)n(CCc3ccccc3)c2n1 the results were RORgamma inh -3%, VP16 counter -16%, TDP1 cell CPT 21µM*, ALOX12 inh 0% and TDP1 cell noCPT 26µM*.
O=C(NCc1nc(-c2ccccc2)no1)NC1CCCCC1 was read as ALOX12 inh 21%.
Screening O=C(NCCNC(=O)c1cccc2cccnc12)c1cccc2cccnc12 returned ALOX12 inh 5%.
O=c1n(-c2cccc(Cl)c2)c(=O)n2n1CCC2 was read as RORgamma inh 2%, VP16 counter -4%, TDP1 cell CPT -8%, ALOX12 inh -9%, TDP1 cell noCPT -4% and ELG1 repair inh 5%.

Source: PubChem BioAssay (National Center for Advancing Translational Sciences (NCATS))
